Screening results: PubChem, Broad Institute
AF4-AF9 inh: inhibitors of human MLL-AF4/AF9 interaction; P42568; AlphaScreen, biotin-AF4 peptide binding to FLAG-AF9; inhibition, % at 10 µM; actives 0.47% (n = 350,000); AID 651704;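 active = every replicate reaching a set inhibition limit, whatever the replicate mean, cut at about 25% in these data; inconclusive = mean inhibition reaches that limit but some replicates miss it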
Casp6 inh: inhibitors of human caspase-6; P55212; purified caspase-6, Z-VEID-R110 cleavage fluorescence; actives 0.53% (n = 350,000); AID 686996; inhibition, % at 12.5 µM;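 active = mean inhibition across replicates at least about 35%, with every replicate also reaching that limit, limit read from the data; inconclusive = only one of the two criteria met; inactive = neither criterion met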
Target sequence (P55212 24-179 limits assumed): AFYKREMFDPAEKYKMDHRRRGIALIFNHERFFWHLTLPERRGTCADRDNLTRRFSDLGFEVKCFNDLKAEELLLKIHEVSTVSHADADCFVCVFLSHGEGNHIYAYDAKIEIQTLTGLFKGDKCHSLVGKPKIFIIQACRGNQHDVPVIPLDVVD
Target sequence (P55212 194-293 limits assumed): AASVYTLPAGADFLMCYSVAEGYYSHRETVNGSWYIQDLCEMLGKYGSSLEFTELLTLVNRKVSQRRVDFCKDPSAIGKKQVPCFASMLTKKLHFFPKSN
RAD52 anneal inh: RAD52 (human) annealing inhibition | P43351 | actives 0.46% (n = 360,000) | inhibition, % at 18.7 µM | recombinant RAD52 DNA annealing, FRET fluorescence;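 active = every replicate showing at least 50% inhibition; inconclusive = mean inhibition at least 50% but not in every replicate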
Target sequence (P43351 whole entry, looked up): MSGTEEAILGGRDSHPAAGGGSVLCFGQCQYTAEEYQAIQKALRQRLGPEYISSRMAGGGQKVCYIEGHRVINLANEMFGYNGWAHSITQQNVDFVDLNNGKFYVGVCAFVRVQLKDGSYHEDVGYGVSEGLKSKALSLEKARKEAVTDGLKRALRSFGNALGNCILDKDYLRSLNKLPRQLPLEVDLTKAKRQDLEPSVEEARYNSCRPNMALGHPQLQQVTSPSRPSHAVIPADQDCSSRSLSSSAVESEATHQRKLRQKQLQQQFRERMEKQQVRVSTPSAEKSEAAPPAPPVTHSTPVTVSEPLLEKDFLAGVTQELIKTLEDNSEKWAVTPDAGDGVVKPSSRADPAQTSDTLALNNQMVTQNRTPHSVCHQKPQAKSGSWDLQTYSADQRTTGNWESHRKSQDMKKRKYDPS
miR-122 sensor: blocks miR-122 activity in Huh7 sensor cells. Huh7 miR-122 Renilla luciferase sensor, 48 h; neutral wells = 0, positive control = 100. activation (reporter increase), % at 12.5 µM. actives 0.3% (n = 340,000);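 active = mean replicate activation score at least 90 and every replicate individually at or above 90; inconclusive = only one of the two criteria met; inactive = neither criterion met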;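 note: higher luciferase means less miR-122 activity so hits act as miR-122 inhibitors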
NSD2 inh: blocks human histone methyltransferase NSD2; O96028; NSD2 peptide methylation, AlphaScreen, 120 min; inhibition, % at 12.5 µM; actives 0.54% (n = 310,000); AID 743445; in the data active = inhibition above about 50%
Large screens that a line does not name were inactive; ! = not active in a repeat; [ ] = remark or other dose. Sampled rows, rich in hits. Any-hit rate of the full collection: about 1.5%.

CC1(C)CC(=O)C2=C(C1)NC(=O)CC2	Casp6 inh 38 (no result: miR-122 sensor)
O=C1/C(=C\c2cccc(O)c2O)SC(=S)N1Cc1ccccc1	NSD2 inh 52 (no result: miR-122 sensor)
CC1NC(=O)NC1CCCCC(=O)O (configuration not stated)	none (no result: AF4-AF9 inh, Casp6 inh, RAD52 anneal inh)
COc1cccc(S(=O)(=O)Nc2ccc3c(c2)[C@@H]2C[C@H](CC(=O)NCc4cccc(F)c4)O[C@H](CO)[C@@H]2O3)c1	none (no result: NSD2 inh)
Nc1ccccc1OCCOc1ccccc1N	none
O=S(=O)(c1ccccc1)N1[C@@H]2CNC[C@H]1C2c1ccc(/C=C/c2ccccc2)cc1 (some centres not stated)	none (no result: miR-122 sensor, NSD2 inh)
O=C(/C=C/c1ccc(Cl)cc1Cl)Nc1ccc(-c2nnc3n2CCCCC3)cc1	none (no result: AF4-AF9 inh, Casp6 inh, RAD52 anneal inh, miR-122 sensor)
C[C@@H]1CCCCO[C@@H](CN(C)CC2CCCCC2)[C@H](C)CN([C@@H](C)CO)C(=O)c2cc(N(C)C)ccc2O1	AF4-AF9 inh 37 (no result: NSD2 inh)
Cn1c(=O)[nH]c(=O)c2c1nc(CN1CCOCC1)n2Cc1ccccc1	Casp6 inh 51.2
O=C(C[C@H]1CC[C@H](NC(=O)C2CCOCC2)[C@@H](CO)O1)NCc1ccccc1Cl	none (no result: NSD2 inh)
O=C(NC1CCCC1)N1CCCCN2[C@@H](CO)[C@@H](c3ccc(/C=C/c4ccccc4)cc3)[C@@H]2C1	AF4-AF9 inh 27.9 (no result: NSD2 inh)
Cc1ccc2nc(C)c(C)nc2c1N	miR-122 sensor 113 (no result: AF4-AF9 inh, Casp6 inh, RAD52 anneal inh)
Cc1ccc(NC(=O)CN2C(=O)S/C(=C\c3ccc(C(=O)O)cc3)C2=O)cc1	Casp6 inh 43.3
Cc1cc(C)c(C)c(S(=O)(=O)NC2CCN(Cc3ccccc3)CC2)c1C	miR-122 sensor 216
Cc1ccc(S(=O)(=O)Nc2cccc3cccnc23)c([N+](=O)[O-])c1	miR-122 sensor 100
Cc1ccc(NC(=O)CN2C(=O)S/C(=C/c3ccc(-c4cccc(C(=O)O)c4)o3)C2=O)cc1	none (no result: Casp6 inh, miR-122 sensor)
CCOC(=O)c1c(C)oc2c1c(C=NCc1ccccn1)c(O)c1ccccc12	Casp6 inh 60 (no result: miR-122 sensor, NSD2 inh)
CN(C)C(=O)C[C@H]1C[C@@H]2c3cc(NS(C)(=O)=O)ccc3O[C@@H]2[C@@H](CO)O1	none (no result: NSD2 inh)
Cc1ccc(S(=O)(=O)Nc2ccc3nc(N)sc3c2)cc1	miR-122 sensor 268 (no result: AF4-AF9 inh, Casp6 inh, RAD52 anneal inh)
CC/C(=N\NC(=O)c1ccc2c(c1)OCO2)C12CC3CC(CC(C3)C1)C2	miR-122 sensor 181.1 (no result: AF4-AF9 inh, Casp6 inh, RAD52 anneal inh)
FC(F)Sc1ccc(NC(=S)NCC2CCCCC2)cc1	none (no result: miR-122 sensor)
COc1cc2c(cc1N)-c1ccc(N)cc1C2=O	AF4-AF9 inh 35 (no result: miR-122 sensor)
COc1ccc(NS(=O)(=O)c2cc(NC(=O)CC(C)(C)C)ccc2N2CCCC2)cc1	none
CN1[C@H](C(=O)NC2CCCCC2)[C@@H](CO)[C@@H]2Cn3c(ccc(-c4cccc(F)c4)c3=O)[C@@H]21	none (no result: NSD2 inh)
CCOc1cccc(/C=C(/C#N)c2nc3ccccc3[nH]2)c1OCC(=O)O	Casp6 inh 45 (no result: miR-122 sensor)
O=c1[nH]c(N2CCOCC2)cc2ccccc12	Casp6 inh 96 (no result: NSD2 inh)
COc1ccc2c3c(n(C)c2c1)[C@@H](CO)N(C(=O)c1ccccn1)CC31CN(C(C)=O)C1	none (no result: Casp6 inh, RAD52 anneal inh, miR-122 sensor, NSD2 inh)
O=C(O)/C(=C\c1cccc(F)c1)c1ccc(S(=O)(=O)N2CCCC2)s1	Casp6 inh 57.2
CCCOc1ccc(N)cc1N	NSD2 inh 67.9 (no result: AF4-AF9 inh, Casp6 inh, RAD52 anneal inh)
C[C@@H]1CCCCO[C@H](CN(C)Cc2ccc3c(c2)OCO3)[C@H](C)CN([C@@H](C)CO)C(=O)c2cc(N(C)C)ccc2O1	none (no result: AF4-AF9 inh, Casp6 inh, RAD52 anneal inh, NSD2 inh)
C[C@@H]1CCCCO[C@@H](CN(C)Cc2ccc(Cl)c(Cl)c2)[C@@H](C)CN([C@H](C)CO)C(=O)c2cc(N(C)C)ccc2O1	AF4-AF9 inh 48 (no result: NSD2 inh)
Cc1ccc(S(=O)(=O)N2CCC(C(=O)NCCN3CCOCC3)CC2)cc1C	none
CC1CC(C)CN(C(=O)COC(=O)c2ccc([N+](=O)[O-])o2)C1 (configuration not stated)	none
CN(C)CC(=O)N1CCCCN2[C@@H](CO)[C@@H](c3ccc(/C=C/c4ccccc4)cc3)[C@@H]2C1	RAD52 anneal inh 70.5 (no result: NSD2 inh)
COc1ccc(C#Cc2ccc([C@H]3[C@@H](CO)N4CCCCN(Cc5ccccc5F)C[C@H]34)cc2)cc1	AF4-AF9 inh 29.1 (no result: NSD2 inh)
CCOC(=O)C1CCCN1C(=O)c1ccc(OC)c(Br)c1 (configuration not stated)	none
COc1ccc(NS(=O)(=O)c2cc(NC(=O)[C@H](C)NC(N)=O)ccc2N2CCCC2)cc1	Casp6 inh 44
CCC(=O)Nc1ccc2c(c1)C(=O)N(C)C[C@@H](OC)[C@@H](C)CN(C(=O)c1ccccn1)[C@@H](C)CO2	AF4-AF9 inh inconclusive (no result: miR-122 sensor, NSD2 inh)
Cc1cccc(C)c1NS(=O)(=O)c1ccc(-c2ccc(=O)[nH]n2)o1	Casp6 inh 40.6
C[C@@H]1CN([C@@H](C)CO)C(=O)c2cc(N(C)C)ccc2O[C@H]1CN(C)Cc1ccc(Oc2ccccc2)cc1	AF4-AF9 inh 45 (no result: NSD2 inh)
COc1cccc(CN2CCC3(CC2)CN(S(C)(=O)=O)[C@@H](CO)c2[nH]c4cc(OC)ccc4c23)c1	none (no result: miR-122 sensor, NSD2 inh)
Cc1ccc(NC(=O)c2nnn(CC(=O)Nc3ccccc3)c2N)cc1C	none (no result: AF4-AF9 inh, Casp6 inh, RAD52 anneal inh)
O=C(O)C1=C2C(=O)Nc3cccc(c32)C2(C1)C(=O)Nc1ccccc12 (configuration not stated)	Casp6 inh 60 (no result: NSD2 inh)
CCOC(=O)C1CCCCN1C(=O)c1cc2ccc(OC)cc2c2cc(OC)c(OC)cc12 (configuration not stated)	miR-122 sensor 109 (no result: NSD2 inh)
COc1cc(C)c(S(=O)(=O)N2CCN=C2c2ccccc2)cc1C	none (no result: AF4-AF9 inh, Casp6 inh, RAD52 anneal inh, miR-122 sensor)
CC(=O)Nc1cc(-c2ccc(N3CCN(C)CC3)cc2)cn2c(-c3ccc(F)c(Cl)c3)cnc12	AF4-AF9 inh 27
COc1cccc(CN2C[C@@H]3N[C@H](C2)C3c2ccc(-c3ccncc3)cc2)c1 (some centres not stated)	none (no result: miR-122 sensor, NSD2 inh)
COc1ccc(C#Cc2ccc([C@H]3[C@@H](CO)N4CCCCN(C)C[C@H]34)cc2)cc1	RAD52 anneal inh 79.9 (no result: NSD2 inh)
Cc1ccc(S(=O)(=O)N2CCC(C(=O)NCCCN3CCOCC3)CC2)cc1C	Casp6 inh 59.9
